The list is not random: actives were taken first. Their share in the collection is about 3.6%.
BJeLR viability: kills HRASV12-expressing BJeLR cells | BJeLR (HRASV12) viability, CellTiter-Glo ATP luminescence, 48 h | inhibition, % (test concentration not listed) | AID 1554 | 300,000 compounds, 0.17% hits; in the data active = inhibition above about 50%; inconclusive = no clear call, values can overlap the other calls
BoNT A protease: BoNT A light chain protease inhibition; multiplex microsphere protease substrate cleavage, flow cytometry; inhibition, % at 10 µM; 360,000 compounds, 0.17% hits; AID 588499
SARS 3CLpro inh: SARS-CoV 3CLpro protease inhibition | P0C6X7 | recombinant SARS-CoV 3CLpro, quenched FRET peptide cleavage | inhibition, % at 6 µM | 290,000 compounds, 0.14% hits; in the data active = inhibition above about 12%
BoNT F protease: blocks Botulinum neurotoxin F light chain protease; inhibition, % at 10 µM; Multiplex microsphere protease cleavage assay, flow cytometry; 360,000 compounds, 0.22% hits; in the data active = inhibition above about 35%, passing the limit was not always enough; inconclusive = no clear call, values can overlap the other calls
Anthrax LF prot: inhibitors of Bacillus anthracis lethal factor protease. P15917. multiplex microsphere protease cleavage assay, LF. inhibition, % at 10 µM. 360,000 compounds, 0.12% hits
Bead autofluor: counter-screen for toxin protease inhibitors: compound fluorescence; fluorescence intensity (no concentration beside the values); 360,000 compounds, 3.1% hits; compound autofluorescence counterscreen, microsphere flow cytometry; active compounds read high; in the data active = fluorescence intensity above about 16000; inconclusive = no clear call, values can overlap the other calls
Large screens that a line does not name were inactive. Cut-off read from the data, not from the text of the source, unless noted: active = inhibition above about 30%; inconclusive = no clear call, values can overlap the other calls; inactive = below that.

COc1cc(NC(=O)C2CCCCC2)c(OC)cc1NC(=O)CCC(=O)NCc1ccco1	Bead autofluor 22591
NC1=NC(c2cccc(Cl)c2)N(CCc2ccc(F)cc2)C(N)=N1 (configuration not stated)	none
CC1CN(S(=O)(=O)c2ccc(C(=O)NCCCn3ccnc3)cc2)CC(C)O1 (configuration not stated)	BJeLR viability 71
Cc1ccc(C(=O)Oc2coc(CSc3nnc(NC(=O)C4CC4)s3)cc2=O)cc1C	BoNT A protease 34.3 (no result: BJeLR viability)
Cc1ccc(Sc2ccc(NC(=O)c3ccc(S(C)(=O)=O)cc3Cl)cc2)cc1	BoNT A protease inconclusive, Bead autofluor 21237
Cc1cccc(NC(=O)c2nc[nH]c2C(=O)N(C)Cc2ccccc2)c1	none (no result: BJeLR viability, SARS 3CLpro inh)
O=S1(=O)CC(N2CC=CC2)CN1Cc1ccccc1 (configuration not stated)	none (no result: BJeLR viability, SARS 3CLpro inh)
C#CCOc1ccc(C2C3=C(COC3=O)Nc3cc4c(cc32)OCO4)cc1OC (configuration not stated)	BJeLR viability 61
Cc1ccc(-c2nn(-c3ccc(F)cc3)cc2C(=O)N(C)CC(=O)Nc2ccc(N3CCOCC3)cc2)cc1	none (no result: SARS 3CLpro inh)
CCOc1ccc(OCCC(=O)OCC(=O)Nc2cc(OCC)c(N3CCOCC3)cc2OCC)cc1	none (no result: SARS 3CLpro inh)
CCN1C(=O)[C@H]2[C@H]3CN=C(SCc4ccc(C(=O)OC)cc4)N3[C@@](C)(C(=O)OC)[C@H]2C1=O	none (no result: BJeLR viability, SARS 3CLpro inh)
Cc1cc(C(=O)CN(Cc2ccc(F)cc2)S(=O)(=O)c2ccc3c(c2)OCCO3)c(C)n1C	BoNT A protease inconclusive, Bead autofluor 20608
CCS(=O)(=O)n1nc(-c2ccc(Cl)cc2)nc1SC	Bead autofluor 22674
N#CC(=C1NC(=O)c2ccccc21)c1nc2ccccc2n1CCO	none (no result: BJeLR viability, SARS 3CLpro inh)
CCc1nc2oc3cc(OC)ccc3c(=O)c2c(=O)n1Cc1ccccc1	BoNT A protease inconclusive, Bead autofluor 24709
CC(=O)Oc1ccc(C23CC4CC(CC(C4)C2)C3)cc1C(=O)O	none (no result: BoNT A protease, BoNT F protease, Anthrax LF prot, Bead autofluor)
CCCN1/C(=C(\C#N)C2=NS(=O)(=O)c3ccccc32)N(C)c2ccccc21	none (no result: BJeLR viability, SARS 3CLpro inh)
CN(CCc1ccccn1)Cc1ccc(Cl)c(Cl)c1	BoNT F protease inconclusive
O=C(COC(=O)c1cnccn1)NCCc1ccccc1	Bead autofluor inconclusive
O=S(=O)(Nc1ccccc1)c1ccc(-c2cnc(C3CC3)o2)cc1	none
Cc1ccc(C(NC(=O)Nc2ccccn2)C(Cl)(Cl)Cl)cc1F (configuration not stated)	none
Cc1ccc(-c2ccc(CN3C(C)C(=O)N(Cc4cn(Cc5ccco5)nn4)CCS3(=O)=O)cc2)c(C)c1 (configuration not stated)	none (no result: BJeLR viability, SARS 3CLpro inh)
COc1ccc(N(CC(=O)N2CCN(c3ccccc3F)CC2)S(=O)(=O)c2ccc(C)cc2)cc1	none
c1ccc(-c2nnc(-c3ccco3)n2-c2ccccc2)cc1	none
C=CCn1c(SCC(=O)C(C)(C)C)nnc1-c1cccs1	Bead autofluor 23404
CCn1nccc1NC(=O)c1csc([C@@H]2C[C@H](O)[C@@H](CO)O2)n1	none (no result: BJeLR viability, SARS 3CLpro inh)
C/C(N)=C(/C#N)C(=O)COC(=O)COc1ccc(Cl)cc1C	Bead autofluor 21745
C=CCNC(=O)c1ccc2nc(-c3ccccc3)c(-c3ccccc3)nc2c1	none
O=C(NCc1ccco1)C(c1cccs1)N(C(=O)Cc1cccs1)c1ccccc1 (configuration not stated)	none
COc1ccc(C2C(C(=O)N3CCOCC3)=C(C)NC3=C2C(=O)CC(C)(C)C3)cc1O (configuration not stated)	Bead autofluor 23700
CCC(=NCCc1c[nH]c2ccccc12)c1c(O)n(C)c(=O)n(C)c1=O	Bead autofluor 22284
COC(=O)c1ccccc1NC(=O)CN1CCC(NC(=O)c2ccccc2C)CC1	Bead autofluor 16191
Cc1cccc(OC(=O)CN2C(=O)C3C4CCC(C4)C3C2=O)c1C (configuration not stated)	Bead autofluor 23771
COC(=O)c1ccc(Cn2cc(Cl)cn2)cc1	none
CCCCOC(=O)CCCN1C(=O)/C(=C2\SC(=S)N(CCCC(=O)OCCCC)C2=O)SC1=S	BoNT A protease 65, Anthrax LF prot 45
O=c1[nH]c2ccc(S(=O)(=O)N3CCN(Cc4ccccc4)CC3)cc2[nH]c1=O	Bead autofluor 21331
CN1CCNC(=O)C1CC(=O)O (configuration not stated)	BoNT A protease inconclusive, Bead autofluor 22031
Cc1ccc(NC(=O)c2ccc(OCc3c(C)noc3C)cc2)nc1	Bead autofluor 16600 (no result: BJeLR viability, SARS 3CLpro inh)
CC(C)CC(=O)Nc1cccc(-c2nc3ccccc3o2)c1	Bead autofluor 23031
CCCNC(=S)NC1CC2CCCC(C1)N2Cc1ccc(F)cc1 (configuration not stated)	BoNT F protease inconclusive
Cn1ncc([N+](=O)[O-])c1C(=O)Nc1ccn(Cc2ccccc2F)n1	Bead autofluor 24402
Nc1ccc2c(c1)C(=O)C(=O)c1ccccc1-2	BJeLR viability 114
CCC(=NCCc1c[nH]c2ccccc12)c1c(O)n(-c2ccc(C)cc2)c(=O)[nH]c1=O	none
COc1ccc(C(=O)Oc2coc(CSc3nnc(NC(=O)c4cccs4)s3)cc2=O)cc1	none
COc1ccc(NC(C)=O)cc1NC(=O)CSc1nnc(-c2ccncc2)n1C	BoNT A protease inconclusive, Bead autofluor 21036
COc1ccccc1-n1c(SCC(=O)NCC2CCCO2)nc2c([nH]c3ccccc32)c1=O (configuration not stated)	none
COC(=O)c1noc(-c2ccc(C)cc2)n1	Bead autofluor 23185
Cc1ccc(-c2nn(-c3cc(Cl)ccc3[N+](=O)[O-])c(=O)c3ccccc23)cc1	Bead autofluor 24146
Cn1nc(-c2ccccc2)nc1-c1ccccc1	none (no result: SARS 3CLpro inh)
COc1ccc(-c2ccnc3nc(N4CCOCC4)nn23)cc1	none
COC(=O)c1ccc(C2C(C(=O)OCC(C)C)=C(C)N=C3SCCC(=O)N32)cc1 (configuration not stated)	Bead autofluor 22462
COc1ccc(NC(=O)C2CC3CCC2C3)c(OC)c1 (configuration not stated)	BoNT F protease inconclusive, Bead autofluor inconclusive (no result: SARS 3CLpro inh)
COc1ccc(NC(=O)c2oc3ccccc3c2NC(=O)c2ccco2)cc1	Bead autofluor 21689
O=C(c1ccc(Br)o1)N(Cc1ccccc1)c1ccccn1	BoNT A protease inconclusive, Bead autofluor 19550
Cc1ccc2c(C)c(C(=O)N3CCCCC3CO)oc2c1C (configuration not stated)	none
COc1ccc(Oc2cc(C(F)(F)F)cnc2C(N)=O)cc1	none
Cn1cc([N+](=O)[O-])c(C(=O)Nc2ccc(Br)cn2)n1	none
C=CCN=C(NC#N)SCCc1ccccc1	Bead autofluor 20089
O=C(Nc1nnc(SCc2cccc(F)c2)s1)c1ccco1	none
CC(=O)Nc1ccc(S(=O)(=O)N2CCC(C(=O)NCc3ccncc3)CC2)cc1	none
Cc1cc(C)cc(C(=O)O/N=C(\N)c2ccc(Br)cc2)c1	Bead autofluor 20148
COc1ccc(NC(=O)CCNC(=O)Cn2ccc3ccccc3c2=O)cc1Cl	none
